Test results: PubChem BioAssay AID743025 (Vanderbilt Specialized Chemistry Center, 2013)
Unmarked numbers belong to inactive results. Calls of active or inactive are those of the source.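 The calls were made as follows: active = IC50 below 10 µM at human M5 in a calcium flux test, acting as a negative modulator; inactive = the rest.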

The molecules below were run against Muscarinic acetylcholine receptor M5 (Homo sapiens) (UniProt P08912) (assay: inhibition of ACh-evoked M5 calcium signal – cell-based, single concentration, human M5 (AID 743025)). Conditions: CHO-K1 hM5, ACh EC80 calcium flux, Fluo-4; at 10 µM; active compounds read low.
Chain of Muscarinic acetylcholine receptor M5 (Homo sapiens) (P08912 whole entry, looked up): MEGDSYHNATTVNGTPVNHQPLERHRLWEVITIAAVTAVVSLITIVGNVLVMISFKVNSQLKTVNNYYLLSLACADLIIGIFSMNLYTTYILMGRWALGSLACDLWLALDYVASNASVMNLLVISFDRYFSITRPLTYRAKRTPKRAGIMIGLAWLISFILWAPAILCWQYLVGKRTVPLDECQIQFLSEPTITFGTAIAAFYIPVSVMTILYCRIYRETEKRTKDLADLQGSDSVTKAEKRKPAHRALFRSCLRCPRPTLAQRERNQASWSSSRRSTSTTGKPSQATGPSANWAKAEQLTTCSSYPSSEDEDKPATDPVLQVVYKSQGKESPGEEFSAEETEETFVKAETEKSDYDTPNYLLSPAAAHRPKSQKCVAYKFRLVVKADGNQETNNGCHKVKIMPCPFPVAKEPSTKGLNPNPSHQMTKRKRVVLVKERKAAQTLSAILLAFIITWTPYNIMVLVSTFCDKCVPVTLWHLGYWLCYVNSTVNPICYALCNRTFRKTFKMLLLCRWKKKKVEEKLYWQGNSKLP

`O=C(c1ccc(Cl)cc1)N1CCCN2C(=O)c3ccccc3C12c1ccccc1` (stereo not given) was tested, and the activity remaining was 54% (active).
`COc1ccc(C23c4ccccc4C(=O)N2CCN3C(=O)c2cccc(C(F)(F)F)c2)cc1` (stereo not given) was tested, and the activity remaining was 47.9% (active).
In the case of `O=C(c1ccc(C(F)(F)F)cc1)N1CCN2C(=O)c3ccccc3C12c1ccccc1` (stereo not given), the activity remaining is reported as 1.06% (active).
In the case of `O=C(c1ccc(OC(F)F)cc1)N1CCN2C(=O)c3ccccc3C12c1ccc(Cl)cc1` (stereo not given), the activity remaining is reported as 13.3% (active).

In order of falling activity remaining:
1. O=C1c2ccccc2C2(c3ccccc3)N1CCN2C(=O)C1CC1 (stereo not given)  86.4%
2. O=C(c1ccccc1)N1CCN(C(=O)c2ccccc2)C1c1ccccc1  85.3%
3. O=C1c2ccccc2C2(c3ccccc3)N1CCN2C(=O)c1c(F)cccc1F (stereo not given)  84%
4. O=C(Nc1cccc(Cl)c1)N1CCN2C(=O)c3ccccc3C12c1ccccc1 (stereo not given)  83%
5. O=C(c1cccnc1)N1CCN2C(=O)c3ccccc3C12c1ccc(Cl)cc1 (stereo not given)  82.6%
6. O=C(c1ccccc1)N1CCCN2C(=O)c3ccccc3C12c1ccc(Cl)cc1 (stereo not given)  82.5%
7. O=C(c1cccs1)N1CCN2C(=O)c3ccccc3C12c1ccccc1 (stereo not given)  79.5%
8. O=C(c1cc(F)cc(F)c1)N1CCN2C(=O)c3ncccc3C12c1ccccc1 (stereo not given)  75.2%
9. O=C(c1cccnc1)N1CCN2C(=O)c3ccccc3C12c1ccccc1 (stereo not given)  74.8%
10. O=C(c1ccccc1)N1CCN2C(=O)c3ccccc3C12c1ccccc1 (stereo not given)  74.8%
11. O=C(c1ccc(F)c(F)c1)N1CCN2C(=O)c3ccccc3C12c1ccc(F)cc1 (stereo not given)  64.5%
